From PubChem BioAssay
CYP2C9 act = CYP2C9 (human) activation; AID 1024; recombinant CYP2C9, luciferin-H conversion, luminescence; stronger effect = higher value; factor 1 = untreated enzyme, 0 = blocked; 1.4% of 96,000 active; activation factor at 5 µM; P11712;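 active means activation factor of 2 or more for CYP2C9 at a 5 µM dose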
CYP2C19 inhib = inhibitors of human CYP2C19; 21% of 96,000 active; CYP2C19 Supersomes, luciferin-H EGE luminescence, 30 min; inhibition, % at 5 µM; P33261;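 active means CYP2C19 inhibition above a set limit at 5 µM in the primary screen, cut at about 50% in these data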
Target sequence (P33261 whole entry, looked up): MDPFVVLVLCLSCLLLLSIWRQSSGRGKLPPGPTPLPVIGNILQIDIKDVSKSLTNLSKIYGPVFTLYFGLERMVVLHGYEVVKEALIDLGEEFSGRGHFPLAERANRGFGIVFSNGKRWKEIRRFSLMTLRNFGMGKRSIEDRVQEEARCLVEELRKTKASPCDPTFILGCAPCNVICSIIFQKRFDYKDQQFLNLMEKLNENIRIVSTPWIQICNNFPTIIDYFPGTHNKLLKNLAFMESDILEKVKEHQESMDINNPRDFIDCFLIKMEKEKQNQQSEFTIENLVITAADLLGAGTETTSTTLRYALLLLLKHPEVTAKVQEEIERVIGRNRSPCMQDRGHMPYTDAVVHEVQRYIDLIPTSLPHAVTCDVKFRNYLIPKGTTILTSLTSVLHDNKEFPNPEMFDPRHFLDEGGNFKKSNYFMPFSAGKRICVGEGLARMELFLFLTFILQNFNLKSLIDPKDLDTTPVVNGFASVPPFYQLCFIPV
CYP2C19 act = activators of human cytochrome P450 2C19; P33261; recombinant CYP2C19, luciferin-H EGE luminescence; stronger effect = higher value; 0 = fully inhibited enzyme, 1 = untreated enzyme; activation factor at 5 µM; 96,000 tested, under 10 active;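 active means activation factor of at least 2 at 5 µM in the primary screen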
PLAP activator = activators of human placental alkaline phosphatase. purified PLAP enzyme, luminescent substrate read-out; stronger effect = higher value. activation fold at 20 µM. 1.2% of 96,000 active; in the data active means activation fold above about 2
CYP2C9 inh = inhibitors of human CYP2C9 | CYP2C9 Supersomes, luciferin-H conversion, luminescence | P11712 | AID 777 | inhibition, % at 5 µM | 20% of 96,000 active;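 active means blocking of liver enzyme CYP2C9 beyond about 50% at 5 µM, limit read from the data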
Each line names hits and unclear results; the compound was inactive in the other large screens. A selection: hits, their analogues and other compounds. The true share with any hit is near 31%.

CN(Cc1ccccc1)C(=O)CCS(=O)(=O)c1ccc2c(c1)n(C)c(=O)c(=O)n2C	none
O=C(OCc1ccc(Cl)c(Cl)c1)c1ccccn1	CYP2C19 inhib 96, CYP2C9 inh 53
Cc1ccc(S(=O)(=O)CCc2nnc(NC(=O)c3cnccn3)s2)cc1	CYP2C9 inh 51.1
C/C(=N\O)c1ccc2c3c([nH]c2c1)CCCC3	none
CCOC(=O)c1sc(NC(=O)CN2C(=O)c3cccc4cccc(c34)C2=O)nc1C	none
Cn1c(=O)c2c(ncn2CC(=O)Nc2cc(Cl)c(Cl)cc2Cl)n(C)c1=O	none
C=CCn1c(Cc2csc(N)n2)nnc1SCC(=O)OCC	none
O=C(c1cccnc1)N1CCN(c2c(Cl)cccc2[N+](=O)[O-])CC1	CYP2C19 inhib 82.0
Cc1ccc(-c2nnc(N(C)C(=O)c3cccnc3)s2)cc1	CYP2C19 inhib 67, CYP2C9 inh 86
C#CCN1C(=O)C(O)(CC(=O)c2cccc(OC)c2)c2ccccc21 (centres undefined)	none
CC1(C)Cc2c(c(N3CCOCC3)nc3snc(NC(=O)c4ccccc4)c23)CO1	CYP2C9 inh 88.1
O=C1C(Cc2ccccc2)SC(=Nc2ccccc2)N1c1ccccc1 (centres undefined)	none
CCOc1ccc(C(=O)Nc2ccc(Cl)cn2)cc1Cl	none
CC(C)OC(=O)NCN1C(=O)C2C3C=CC(C3)C2C1=O (centres undefined)	none
O=C(c1noc2c1CCCC2)N1CCN(c2ccc(F)cc2)CC1	none
CC(C)NC(=O)c1ccccc1NC(=O)CN(c1ccc2c(c1)OCO2)S(C)(=O)=O	CYP2C9 inh 82
COc1ccc(NC(=O)CCCCn2c(=O)[nH]c3ccccc3c2=O)cc1	CYP2C9 inh 66
Fc1ccc(Cl)cc1/C=N/n1cnnc1SCc1ccccc1	CYP2C19 inhib 66
Cc1ccc(S(=O)(=O)N2CCN(S(=O)(=O)c3ccccc3)C2c2ccc(N(C)C)cc2)cc1 (centres undefined)	CYP2C19 inhib 94.2, CYP2C9 inh 87.8
Cc1c2c([n+]3n1CCC3)CC(C)(C)CC2=O	none
Cc1n[nH]c(=O)nc1N1CCc2ccccc2C1	none
COC(=O)c1ccc(N2CCN(S(=O)(=O)c3c(C)cc(C)cc3C)CC2)c([N+](=O)[O-])c1	none
Cc1cccc(-n2ncc3c(NCCCO)ncnc32)c1	CYP2C9 inh 64
COCCNC(=O)c1ccccc1NC(=O)c1ccc(Cl)c(S(=O)(=O)Nc2ccc(C)cc2C)c1	CYP2C9 inh 81.1
c1ccc(COc2ccc(CNCc3cccs3)cc2)cc1	CYP2C19 inhib 54
COc1ccccc1NS(=O)(=O)c1ccc(Cl)cc1	CYP2C19 inhib 99
CCN1CCN(C(=S)Nc2ccc(Cl)cc2)CC1	none
Brc1ccccc1C1=Nn2c(nnc2-c2ccccc2)SC1	CYP2C19 inhib 90, CYP2C9 inh 62
CN(C)S(=O)(=O)N1CCCN(S(=O)(=O)N(C)C)CC1	none
COc1ccc(C)cc1NC(=O)COC(=O)c1c(C)noc1C	none
CC1(C)Cc2c(sc3nc4n(c(=O)c23)CCC4)CO1	none
Cc1onc(-c2ccccc2Cl)c1C(=O)N1CC(C)OC(C)C1 (centres undefined)	none
CCOc1ncccc1C(=O)OCC(=O)Nc1cc(C)ccc1C	none
O=C(c1ccco1)N1CCN=C1SCc1ccccc1Cl	CYP2C9 act 2.6
Cc1ccc(C(=O)N2CCN(c3ccc(NC(=O)c4cccnc4)cc3)CC2)cc1	CYP2C9 inh 74.3
CCc1cc2c(SCC(=O)c3ccc(Cl)s3)ncnc2s1	CYP2C19 inhib 81.8, CYP2C9 inh 82.1
CCCN1C(=O)/C(=C/c2ccc(N3CCCC3)c(C)c2)NC1=S	CYP2C19 inhib 53, CYP2C9 inh 53
CC1(NC(=O)c2cc(S(=O)(=O)N3CCCCC3)ccc2Cl)CCS(=O)(=O)C1 (centres undefined)	none
C=CCn1c(SCC(=O)Nc2cc(C)ccc2C)nnc1-c1cnccn1	CYP2C19 inhib 83.2
O=c1cc(CN2CCN(S(=O)(=O)c3ccc4c(c3)OCCO4)CC2)c2ccc(O)cc2o1	CYP2C9 inh 66
COc1nc(NCc2cccnc2)nc(OC)n1	none
Cc1cccc(N2CCN(S(=O)(=O)c3ccc(S(=O)(=O)N4CCCC4)cc3)CC2)c1C	none
Cc1ccc2nc(-c3ccc(NC(=O)CSc4ccccc4)cc3)[nH]c2c1	CYP2C9 inh 59.2
CCCN1CCN(CCCNC(=O)C2CCCN(c3nnc(-n4cccc4)s3)C2)CC1 (centres undefined)	none
COc1ccccc1-c1nnc(NC(=O)OCC(C)C)s1	CYP2C9 act 2.4
CCSc1nnc(NC(=O)COc2ccc3ccccc3c2)s1	CYP2C19 inhib 60.3, CYP2C9 inh 68.1
C/C(NC1CCCCC1)=C(/C#N)C(=O)NCCN1CCOCC1	none
CCOC(=O)c1c(NC(=O)C(C)N2CCN(C(=O)c3ccco3)CC2)sc2c1CCCC2 (centres undefined)	CYP2C19 inhib 77, CYP2C9 inh 100
COc1ccc(N2CCN(C(=O)c3ccc(C(C)(C)C)cc3)CC2)cc1	none
CNC(=O)c1ccc(-c2sc3nc(N4CCOCC4)c4c(c3c2N)CC(C)(C)OC4)o1	CYP2C9 inh 51.5
Cc1onc(-c2c(Cl)cccc2Cl)c1C(=O)Nn1cnnc1	none
CC(=O)C1=C(C)NC(SCC(=O)c2cc(Cl)ccc2Cl)=C(C#N)C1c1ccco1 (centres undefined)	CYP2C19 inhib 100, CYP2C9 inh 100
COc1cccc(NC(=O)COC(=O)c2cccnc2)c1	CYP2C19 inhib 66.6
Cc1cc(C)n(-c2ccc(C(=O)Nc3ccccc3N3CCOCC3)cc2)n1	none
O=C(c1ccc(CN2CCOCC2)cc1)N1CCN(c2cccc(Cl)c2)CC1	none
CN(C)S(=O)(=O)Oc1cccc(C(=O)Nc2cccc(Cl)c2)c1	CYP2C19 inhib 70, CYP2C9 inh 82
COc1ccc(-c2nc(CS(=O)CC(=O)NCCCN3CCCC3)c(C)o2)cc1OC (centres undefined)	none
CCOC(=O)C1CCN(c2ncnc3c2[nH]c2cccc(OC)c23)CC1	CYP2C19 inhib 61, CYP2C9 inh 51
CCCCOc1ccc(S(=O)(=O)NCc2csc(C)n2)cc1	none
COc1ccc(CNC(=O)C2CC(c3cccc(OC)c3)=NO2)cc1 (centres undefined)	none
Nc1[nH]nc2nc(N3CCCC3)nc(-c3ccccc3)c12	PLAP activator 2
COc1ccc(-c2nnc(SC(C)C(=O)Nc3c(C)n(C)n(-c4ccccc4)c3=O)o2)cc1 (centres undefined)	none
Cn1c(COc2ccc(Cl)cc2)nnc1SCc1ncc(-c2ccccc2)o1	none
COc1ccc(C(=O)O)cc1S(=O)(=O)Nc1cccc(C)c1	none
O=C(NCc1cccnc1)c1ccc(CS(=O)(=O)c2ccc(Cl)cc2)o1	CYP2C19 inhib 100.1, CYP2C9 inh 92.6
COC(=O)c1ccc(CSc2nnc3sc4ccccc4n23)o1	none
Cc1cc(C(F)(F)F)c(C#N)c(N2CCOCC2)n1	none
COc1ccc(S(=O)(=O)N2CCC(C(=O)NCc3ccccn3)CC2)cc1C	CYP2C9 act 2.3
